# Source: ChEMBL document CHEMBL1961873, “Compounds: GSK PKIS; Assays: Nanosyn kinase panel” (2012)
# Columns and labels:
# [1] = target: Fibroblast growth factor receptor 4 (Homo sapiens) (UniProt P22455); details: at 1 µM;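 also: reported figure is the averaged percent inhibition of FGFR4, from the GSK PKIS kinase screening panel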
# [2] = target: Tyrosine-protein kinase Fgr (Homo sapiens) (UniProt P09769); details: at 0.1 µM
# [3] = target: Tyrosine-protein kinase Fgr (Homo sapiens) (UniProt P09769); details: at 1 µM
# [4] = target: Vascular endothelial growth factor receptor 1 (Homo sapiens) (UniProt P17948); details: at 0.1 µM
# [5] = target: Vascular endothelial growth factor receptor 1 (Homo sapiens) (UniProt P17948); details: at 1 µM
# [6] = target: Receptor-type tyrosine-protein kinase FLT3 (Homo sapiens) (UniProt P36888); details: at 0.1 µM
# [7] = target: Receptor-type tyrosine-protein kinase FLT3 (Homo sapiens) (UniProt P36888); details: at 1 µM
# [8] = test system: T1, Receptor-type tyrosine-protein kinase FLT3 (Homo sapiens), P36888 [D835Y]; details: at 0.1 µM
# T1 sequence (whole entry): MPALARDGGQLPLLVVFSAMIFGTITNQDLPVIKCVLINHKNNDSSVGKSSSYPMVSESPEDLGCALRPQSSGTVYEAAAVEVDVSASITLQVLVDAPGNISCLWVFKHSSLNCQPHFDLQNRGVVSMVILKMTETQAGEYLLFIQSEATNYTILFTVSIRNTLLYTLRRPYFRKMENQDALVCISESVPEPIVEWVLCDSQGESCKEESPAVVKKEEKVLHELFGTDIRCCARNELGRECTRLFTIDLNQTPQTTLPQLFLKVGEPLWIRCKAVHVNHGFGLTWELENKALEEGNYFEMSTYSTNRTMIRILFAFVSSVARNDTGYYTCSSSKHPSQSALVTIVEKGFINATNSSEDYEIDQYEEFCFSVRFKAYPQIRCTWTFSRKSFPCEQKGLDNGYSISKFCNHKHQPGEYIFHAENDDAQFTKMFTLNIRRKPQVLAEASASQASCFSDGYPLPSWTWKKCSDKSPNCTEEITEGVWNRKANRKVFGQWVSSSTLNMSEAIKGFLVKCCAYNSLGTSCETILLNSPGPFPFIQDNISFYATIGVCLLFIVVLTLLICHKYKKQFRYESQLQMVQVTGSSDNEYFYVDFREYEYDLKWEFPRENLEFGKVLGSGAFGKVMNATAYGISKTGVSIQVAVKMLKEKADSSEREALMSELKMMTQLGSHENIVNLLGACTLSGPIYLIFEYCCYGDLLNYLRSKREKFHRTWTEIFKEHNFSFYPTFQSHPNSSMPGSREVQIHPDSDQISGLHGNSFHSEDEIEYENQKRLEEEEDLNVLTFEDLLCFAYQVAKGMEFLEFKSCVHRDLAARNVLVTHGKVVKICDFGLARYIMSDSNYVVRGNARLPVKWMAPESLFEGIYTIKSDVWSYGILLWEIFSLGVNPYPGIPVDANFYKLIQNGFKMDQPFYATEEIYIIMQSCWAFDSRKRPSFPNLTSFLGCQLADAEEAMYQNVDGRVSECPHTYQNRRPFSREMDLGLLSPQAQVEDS
# [9] = target: Non-receptor tyrosine-protein kinase TYK2 (Homo sapiens) (UniProt P29597); details: at 1 µM;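 also: values are mean percent inhibition of TYK2 kinase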
# [10] = target: T2, Tyrosine-protein kinase receptor TYRO3 (Homo sapiens) (UniProt Q06418); details: at 0.1 µM
# T2 sequence (whole entry): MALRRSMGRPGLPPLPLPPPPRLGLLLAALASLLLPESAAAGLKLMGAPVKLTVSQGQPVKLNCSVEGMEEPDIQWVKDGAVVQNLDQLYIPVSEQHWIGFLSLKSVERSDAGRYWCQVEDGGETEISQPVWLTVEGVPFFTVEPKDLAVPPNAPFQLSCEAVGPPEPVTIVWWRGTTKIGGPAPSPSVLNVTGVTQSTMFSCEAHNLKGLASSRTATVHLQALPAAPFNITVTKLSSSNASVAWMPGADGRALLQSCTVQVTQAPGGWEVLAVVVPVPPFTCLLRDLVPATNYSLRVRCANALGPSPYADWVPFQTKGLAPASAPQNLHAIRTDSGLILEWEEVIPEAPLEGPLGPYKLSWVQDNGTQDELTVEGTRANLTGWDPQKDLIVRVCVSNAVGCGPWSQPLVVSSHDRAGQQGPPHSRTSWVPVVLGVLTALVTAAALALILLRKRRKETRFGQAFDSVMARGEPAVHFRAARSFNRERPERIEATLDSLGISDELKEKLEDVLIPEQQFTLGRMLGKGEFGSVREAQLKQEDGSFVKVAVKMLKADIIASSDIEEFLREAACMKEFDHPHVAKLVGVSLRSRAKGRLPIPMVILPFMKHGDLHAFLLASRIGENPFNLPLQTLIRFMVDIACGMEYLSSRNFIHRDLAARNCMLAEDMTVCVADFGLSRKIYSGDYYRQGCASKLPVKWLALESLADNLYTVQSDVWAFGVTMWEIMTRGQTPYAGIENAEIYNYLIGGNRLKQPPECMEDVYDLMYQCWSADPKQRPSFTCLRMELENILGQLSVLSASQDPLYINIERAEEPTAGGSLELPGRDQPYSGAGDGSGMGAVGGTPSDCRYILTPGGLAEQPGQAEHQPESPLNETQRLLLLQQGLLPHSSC
# [11] = target: T2, Tyrosine-protein kinase receptor TYRO3 (Homo sapiens); details: at 1 µM
# [12] = target: Tyrosine-protein kinase Yes (Homo sapiens) (UniProt P07947); details: at 0.1 µM
# [13] = target: Tyrosine-protein kinase Yes (Homo sapiens) (UniProt P07947); details: at 1 µM
# [14] = target: T3, Tyrosine-protein kinase ZAP-70 (Homo sapiens) (UniProt P43403); details: at 0.1 µM
# T3 sequence (whole entry): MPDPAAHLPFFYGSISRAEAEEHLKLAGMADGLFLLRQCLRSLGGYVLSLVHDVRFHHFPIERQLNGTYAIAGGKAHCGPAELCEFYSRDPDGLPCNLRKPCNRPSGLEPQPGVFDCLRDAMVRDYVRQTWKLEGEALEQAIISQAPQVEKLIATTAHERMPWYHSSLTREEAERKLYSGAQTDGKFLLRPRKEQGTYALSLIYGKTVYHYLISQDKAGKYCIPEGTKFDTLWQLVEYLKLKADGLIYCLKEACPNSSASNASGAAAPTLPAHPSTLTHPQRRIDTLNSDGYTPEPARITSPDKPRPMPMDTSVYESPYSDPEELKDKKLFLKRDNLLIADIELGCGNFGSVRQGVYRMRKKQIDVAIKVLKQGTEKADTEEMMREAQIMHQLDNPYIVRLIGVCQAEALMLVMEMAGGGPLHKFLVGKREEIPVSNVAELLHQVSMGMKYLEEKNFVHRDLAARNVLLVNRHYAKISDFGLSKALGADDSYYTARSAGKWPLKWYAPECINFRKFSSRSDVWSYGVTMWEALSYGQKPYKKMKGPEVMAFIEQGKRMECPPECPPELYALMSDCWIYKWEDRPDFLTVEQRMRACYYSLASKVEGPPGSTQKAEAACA
# [15] = target: T3, Tyrosine-protein kinase ZAP-70 (Homo sapiens); details: at 1 µM
# [16] = target: Serine/threonine-protein kinase B-raf (Homo sapiens) (UniProt P15056); details: at 0.1 µM
# [17] = target: Serine/threonine-protein kinase B-raf (Homo sapiens) (UniProt P15056); details: at 1 µM
# [18] = test system: Serine/threonine-protein kinase B-raf (Homo sapiens), P15056 [V600E]; details: at 0.1 µM
# [19] = test system: Serine/threonine-protein kinase B-raf (Homo sapiens), P15056 [V600E]; details: at 1 µM
# [20] = target: RAF proto-oncogene serine/threonine-protein kinase (Homo sapiens) (UniProt P04049); details: at 0.1 µM;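 also: values are mean CRAF kinase inhibition from profiling of the GSK Published Kinase Inhibitor Set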
# Chain of RAF proto-oncogene serine/threonine-protein kinase (Homo sapiens) (P04049 whole entry): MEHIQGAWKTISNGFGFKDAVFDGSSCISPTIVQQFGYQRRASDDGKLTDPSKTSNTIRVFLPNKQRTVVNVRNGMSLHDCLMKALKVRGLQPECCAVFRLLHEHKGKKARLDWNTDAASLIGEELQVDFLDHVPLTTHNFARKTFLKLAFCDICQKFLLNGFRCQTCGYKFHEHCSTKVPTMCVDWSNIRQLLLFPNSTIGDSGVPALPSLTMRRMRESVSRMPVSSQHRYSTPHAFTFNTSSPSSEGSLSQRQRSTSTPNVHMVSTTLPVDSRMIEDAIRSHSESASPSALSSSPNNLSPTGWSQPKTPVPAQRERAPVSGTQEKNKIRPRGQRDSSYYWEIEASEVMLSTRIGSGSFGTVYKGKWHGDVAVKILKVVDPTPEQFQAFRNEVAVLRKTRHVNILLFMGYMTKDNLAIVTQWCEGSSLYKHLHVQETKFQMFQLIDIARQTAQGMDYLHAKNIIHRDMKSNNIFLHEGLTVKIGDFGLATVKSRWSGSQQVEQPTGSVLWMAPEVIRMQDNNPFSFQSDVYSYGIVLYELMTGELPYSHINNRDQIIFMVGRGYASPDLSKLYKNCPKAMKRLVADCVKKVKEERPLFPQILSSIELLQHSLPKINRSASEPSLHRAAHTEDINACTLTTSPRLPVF
# Chain of Tyrosine-protein kinase Yes (Homo sapiens) (P07947 2-543 limits assumed): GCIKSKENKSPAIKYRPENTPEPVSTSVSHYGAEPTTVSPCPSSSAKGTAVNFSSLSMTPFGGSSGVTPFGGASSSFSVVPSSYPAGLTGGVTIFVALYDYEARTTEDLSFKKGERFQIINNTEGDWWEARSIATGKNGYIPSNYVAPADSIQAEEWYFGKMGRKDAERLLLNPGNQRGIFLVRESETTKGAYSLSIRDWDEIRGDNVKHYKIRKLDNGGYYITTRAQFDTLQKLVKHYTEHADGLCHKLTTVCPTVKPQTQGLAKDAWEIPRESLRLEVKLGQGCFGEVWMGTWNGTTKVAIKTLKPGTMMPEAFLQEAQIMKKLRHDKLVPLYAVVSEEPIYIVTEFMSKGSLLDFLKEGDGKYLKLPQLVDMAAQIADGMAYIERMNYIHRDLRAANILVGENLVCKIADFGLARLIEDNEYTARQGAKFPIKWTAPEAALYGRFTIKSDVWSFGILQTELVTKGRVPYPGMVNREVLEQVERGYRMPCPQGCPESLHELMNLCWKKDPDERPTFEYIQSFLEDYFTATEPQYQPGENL
# Chain of Tyrosine-protein kinase Fgr (Homo sapiens) (P09769 2-529 limits assumed): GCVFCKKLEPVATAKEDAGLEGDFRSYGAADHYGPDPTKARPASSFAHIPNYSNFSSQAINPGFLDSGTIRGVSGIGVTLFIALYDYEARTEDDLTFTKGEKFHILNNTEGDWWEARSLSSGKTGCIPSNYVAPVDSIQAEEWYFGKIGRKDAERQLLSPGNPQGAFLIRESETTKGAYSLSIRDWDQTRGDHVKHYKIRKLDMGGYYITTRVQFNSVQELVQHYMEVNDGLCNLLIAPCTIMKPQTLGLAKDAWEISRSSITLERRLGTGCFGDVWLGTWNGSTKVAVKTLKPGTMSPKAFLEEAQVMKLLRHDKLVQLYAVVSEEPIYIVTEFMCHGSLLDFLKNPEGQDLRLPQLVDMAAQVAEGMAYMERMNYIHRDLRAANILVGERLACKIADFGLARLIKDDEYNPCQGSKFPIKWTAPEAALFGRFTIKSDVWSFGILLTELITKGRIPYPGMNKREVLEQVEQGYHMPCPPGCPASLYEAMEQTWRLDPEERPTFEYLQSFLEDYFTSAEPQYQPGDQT
# Chain of Fibroblast growth factor receptor 4 (Homo sapiens) (P22455 22-802 limits assumed): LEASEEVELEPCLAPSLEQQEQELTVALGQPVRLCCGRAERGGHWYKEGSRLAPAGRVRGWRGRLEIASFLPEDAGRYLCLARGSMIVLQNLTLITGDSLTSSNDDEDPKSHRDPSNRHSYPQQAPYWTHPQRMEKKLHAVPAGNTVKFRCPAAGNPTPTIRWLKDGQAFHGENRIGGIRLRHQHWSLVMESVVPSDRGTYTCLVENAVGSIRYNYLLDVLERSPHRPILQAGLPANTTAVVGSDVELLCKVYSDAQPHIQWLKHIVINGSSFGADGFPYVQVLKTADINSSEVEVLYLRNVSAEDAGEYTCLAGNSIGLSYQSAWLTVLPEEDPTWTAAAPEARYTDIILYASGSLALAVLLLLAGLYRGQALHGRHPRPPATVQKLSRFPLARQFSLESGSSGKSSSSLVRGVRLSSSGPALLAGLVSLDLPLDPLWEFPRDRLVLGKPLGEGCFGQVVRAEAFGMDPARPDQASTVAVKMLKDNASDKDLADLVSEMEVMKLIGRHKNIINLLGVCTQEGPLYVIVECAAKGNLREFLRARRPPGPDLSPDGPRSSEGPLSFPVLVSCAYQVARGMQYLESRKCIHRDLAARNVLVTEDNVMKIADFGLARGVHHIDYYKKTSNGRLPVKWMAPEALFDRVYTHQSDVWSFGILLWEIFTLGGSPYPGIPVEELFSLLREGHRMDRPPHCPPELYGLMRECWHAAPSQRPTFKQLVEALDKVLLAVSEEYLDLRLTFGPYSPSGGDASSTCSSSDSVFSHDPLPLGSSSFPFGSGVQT
# Chain of Vascular endothelial growth factor receptor 1 (Homo sapiens) (P17948 whole entry): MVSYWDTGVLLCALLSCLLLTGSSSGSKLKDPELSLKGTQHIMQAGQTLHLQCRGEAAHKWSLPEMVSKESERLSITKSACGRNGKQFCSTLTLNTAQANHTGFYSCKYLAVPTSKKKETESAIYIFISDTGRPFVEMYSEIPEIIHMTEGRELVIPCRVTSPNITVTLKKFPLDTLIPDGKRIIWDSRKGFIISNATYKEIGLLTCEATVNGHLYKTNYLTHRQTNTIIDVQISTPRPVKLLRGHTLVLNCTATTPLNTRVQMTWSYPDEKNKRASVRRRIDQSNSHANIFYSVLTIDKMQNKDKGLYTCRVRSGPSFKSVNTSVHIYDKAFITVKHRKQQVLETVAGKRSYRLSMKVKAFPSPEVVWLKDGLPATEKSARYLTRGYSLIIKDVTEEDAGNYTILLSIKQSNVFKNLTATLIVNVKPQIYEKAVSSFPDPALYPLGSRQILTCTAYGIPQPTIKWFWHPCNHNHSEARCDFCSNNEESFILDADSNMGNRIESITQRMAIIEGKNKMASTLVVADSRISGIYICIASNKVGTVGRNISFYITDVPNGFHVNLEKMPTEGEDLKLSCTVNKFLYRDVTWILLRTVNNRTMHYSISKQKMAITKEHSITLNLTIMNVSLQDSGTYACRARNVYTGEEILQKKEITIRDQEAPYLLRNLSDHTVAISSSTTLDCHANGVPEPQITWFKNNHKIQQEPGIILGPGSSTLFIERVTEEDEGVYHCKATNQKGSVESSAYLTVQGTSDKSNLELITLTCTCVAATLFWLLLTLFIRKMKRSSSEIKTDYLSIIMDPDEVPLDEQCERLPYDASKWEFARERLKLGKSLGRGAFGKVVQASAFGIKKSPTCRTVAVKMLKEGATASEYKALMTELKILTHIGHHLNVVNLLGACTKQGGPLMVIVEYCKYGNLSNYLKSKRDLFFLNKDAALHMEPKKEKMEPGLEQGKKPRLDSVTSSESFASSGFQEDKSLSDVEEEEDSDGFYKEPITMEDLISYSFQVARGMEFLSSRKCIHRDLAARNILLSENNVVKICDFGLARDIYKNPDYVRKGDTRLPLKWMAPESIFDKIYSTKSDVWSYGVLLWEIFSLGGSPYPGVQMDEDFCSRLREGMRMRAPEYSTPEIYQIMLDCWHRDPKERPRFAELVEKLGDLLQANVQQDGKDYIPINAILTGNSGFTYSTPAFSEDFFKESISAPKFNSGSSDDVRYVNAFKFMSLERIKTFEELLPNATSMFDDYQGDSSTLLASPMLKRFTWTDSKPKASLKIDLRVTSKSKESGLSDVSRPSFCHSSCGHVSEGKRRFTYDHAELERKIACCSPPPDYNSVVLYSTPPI
# Chain of Serine/threonine-protein kinase B-raf (Homo sapiens) (P15056 whole entry): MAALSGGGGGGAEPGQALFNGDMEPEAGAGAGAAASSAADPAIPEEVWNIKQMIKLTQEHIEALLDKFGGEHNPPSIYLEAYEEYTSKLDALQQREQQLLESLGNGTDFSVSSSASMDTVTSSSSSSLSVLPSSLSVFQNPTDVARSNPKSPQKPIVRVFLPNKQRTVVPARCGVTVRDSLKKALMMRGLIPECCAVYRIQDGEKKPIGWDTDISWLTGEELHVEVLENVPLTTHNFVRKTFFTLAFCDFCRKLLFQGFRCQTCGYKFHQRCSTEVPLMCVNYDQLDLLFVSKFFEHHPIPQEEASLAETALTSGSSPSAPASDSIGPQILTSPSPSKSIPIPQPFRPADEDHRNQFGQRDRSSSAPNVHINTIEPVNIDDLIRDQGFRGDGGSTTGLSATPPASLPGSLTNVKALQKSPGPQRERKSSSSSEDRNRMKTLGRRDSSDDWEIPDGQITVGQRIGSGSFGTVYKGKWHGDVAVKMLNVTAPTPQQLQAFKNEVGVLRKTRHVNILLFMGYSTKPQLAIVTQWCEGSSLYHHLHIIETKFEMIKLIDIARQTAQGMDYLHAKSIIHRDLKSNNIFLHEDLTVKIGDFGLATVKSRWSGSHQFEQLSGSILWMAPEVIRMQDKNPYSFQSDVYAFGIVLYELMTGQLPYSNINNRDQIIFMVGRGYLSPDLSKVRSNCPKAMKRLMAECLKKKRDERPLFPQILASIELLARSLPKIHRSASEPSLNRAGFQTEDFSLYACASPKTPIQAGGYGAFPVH
# Chain of Serine/threonine-protein kinase B-raf (Homo sapiens), P15056 [V600E] (P15056 whole entry V600E): as the sequence (P15056 whole entry) above, with V600E counted along it
Structure (SMILES),inhibition [1] [%],inhibition [2] [%],inhibition [3] [%],inhibition [4] [%],inhibition [5] [%],inhibition [6] [%],inhibition [7] [%],inhibition [8] [%],inhibition [9] [%],inhibition [10] [%],inhibition [11] [%],inhibition [12] [%],inhibition [13] [%],inhibition [14] [%],inhibition [15] [%],inhibition [16] [%],inhibition [17] [%],inhibition [18] [%],inhibition [19] [%],inhibition [20] [%]
CCn1c(-c2nonc2N)nc2c(C#CC(C)(C)O)nc(CN3CCCC3)cc21,1.16,-1.03,3.81,-1.48,3.78,-1.67,-0.42,-4.71,-0.89,0.06,-1.52,-0.41,5.7,2.82,1.75,-1.46,-1.6,-1.31,-0.8,-3.54
CCn1c(-c2nonc2N)nc2cnc(Oc3cccc(NC(=O)c4ccc(OCCN5CCOCC5)cc4)c3)cc21,2.48,4.08,5.54,0.64,2.14,0.9,3.19,-3.34,-1.28,3.27,2.81,3.49,4.67,-1.7,-1.56,4.86,6.86,5.41,5.71,-0.87
COc1cc2ncn(-c3cc(OCc4ccccc4Cl)c(C(N)=O)s3)c2cc1OC,2.76,3.61,19.1,0.69,9.81,0.85,3.62,-2.29,2.41,1.87,9.65,3.58,17.9,-2.94,0.47,2.05,2.15,1.45,2.82,0.16
O=C1NC(=O)C(c2ccccc2Cl)=C1Nc1cccc(O)c1,0.13,1.27,2.07,0.36,0.77,2.15,2.8,3.17,-2.87,1.29,1.2,1.06,-1.97,1.65,0.4,3.05,3.21,3.01,2.95,4.73
CS(=O)(=O)Nc1ccc(N/C=C2\C(=O)Nc3ccccc32)cc1,5.07,1.13,15,4.31,20.8,18.4,74.1,18.7,9.24,-2.18,6.06,-1.31,10.4,-3.14,-2.93,-2.74,-2.55,-3.06,-2.04,-5.04
COc1cc2ncn(-c3cc(OCc4ccccc4C(F)(F)F)c(C(N)=O)s3)c2cc1OC,-1.16,4.79,14.6,1.92,9.39,0.06,9.95,9.27,-6.76,3.15,10.3,1.77,7.91,-2.01,-1.32,5.82,4.85,3.47,3.52,1.99
CCn1c(-c2nonc2N)nc2cncc(C(=O)N3CCNCC3)c21,2.67,1.29,2.57,0.7,2.54,5.99,4.6,-1.23,-2.3,1.84,2.14,2.93,3.85,2.85,4.99,9.15,11.5,6.08,5.58,4.15
c1cnn2ncc(-c3ccnc(Nc4ccc5c(c4)OCCO5)n3)c2c1,4.77,4.29,14.5,8.17,20.5,29.5,75.7,9.31,12.8,5.88,25,6.25,18.3,0.79,9.39,9.37,33.3,8.24,31,-0.29
CS(=O)(=O)CCNCc1nc(-c2ccc3ncnc(Nc4ccc(F)c(Cl)c4)c3c2)cs1,-0.36,5.78,10.6,1.98,-0.42,-0.6,0.63,2.29,-3.18,0.5,3.05,-0.53,9.54,-0.36,-0.71,1.66,3.47,1.41,3.88,-0.76
CCn1c(-c2nonc2N)nc2ccncc21,-0.3,0.66,1.16,0.15,-0.38,3.16,1.23,-3.67,-0.83,-0.29,-0.39,1.81,-1.91,7.67,3.68,2.92,2.33,1.64,3.84,6.58
Nc1ncnc2occ(-c3ccc(NC(=O)Nc4cccc(C(F)(F)F)c4)cc3)c12,13.3,3.07,25.1,56,91,85.3,93.9,18.4,-3.79,3.18,32.2,7.17,45.7,1.4,1.43,7.07,13.3,5.78,13.5,0.71
CCn1c(-c2nonc2N)nc2c(N3CCCC3)nccc21,-0.48,-0.82,-0.02,-0.79,-0.61,-0.78,-2,-4.93,4.26,-1.31,-1.5,-4.35,4.6,1.14,2.3,0.2,4.02,-2.4,-2.63,-1.29
CS(=O)(=O)CCNCc1ccc(-c2ccc3ncnc(Nc4ccc(OCc5cccc(F)c5)c(C(F)(F)F)c4)c3c2)o1,-0.05,3.99,2.16,-0.83,-0.68,1,1.21,-2.74,-3.56,3.52,3.6,0.9,5.19,-4.38,-2.61,6.3,6.29,7.33,6.22,2.93
